Holding throughout (parameters): scale not given: direction of the effect not stated beside the values
Test [1] deals with Protein translocase subunit SecA (Escherichia coli (strain K12)) (UniProt P10408). The test is described as follows: Assay to Identify E. coli SecA ATPase Inhibitors. In kind it is functional. The following applies: 30 µM.
In test [2] the target is T1, Ubiquitin-activating enzyme e1, putative (Leishmania donovani (strain BPK282A1)) (UniProt E9BSI1).
T1 sequence (whole entry): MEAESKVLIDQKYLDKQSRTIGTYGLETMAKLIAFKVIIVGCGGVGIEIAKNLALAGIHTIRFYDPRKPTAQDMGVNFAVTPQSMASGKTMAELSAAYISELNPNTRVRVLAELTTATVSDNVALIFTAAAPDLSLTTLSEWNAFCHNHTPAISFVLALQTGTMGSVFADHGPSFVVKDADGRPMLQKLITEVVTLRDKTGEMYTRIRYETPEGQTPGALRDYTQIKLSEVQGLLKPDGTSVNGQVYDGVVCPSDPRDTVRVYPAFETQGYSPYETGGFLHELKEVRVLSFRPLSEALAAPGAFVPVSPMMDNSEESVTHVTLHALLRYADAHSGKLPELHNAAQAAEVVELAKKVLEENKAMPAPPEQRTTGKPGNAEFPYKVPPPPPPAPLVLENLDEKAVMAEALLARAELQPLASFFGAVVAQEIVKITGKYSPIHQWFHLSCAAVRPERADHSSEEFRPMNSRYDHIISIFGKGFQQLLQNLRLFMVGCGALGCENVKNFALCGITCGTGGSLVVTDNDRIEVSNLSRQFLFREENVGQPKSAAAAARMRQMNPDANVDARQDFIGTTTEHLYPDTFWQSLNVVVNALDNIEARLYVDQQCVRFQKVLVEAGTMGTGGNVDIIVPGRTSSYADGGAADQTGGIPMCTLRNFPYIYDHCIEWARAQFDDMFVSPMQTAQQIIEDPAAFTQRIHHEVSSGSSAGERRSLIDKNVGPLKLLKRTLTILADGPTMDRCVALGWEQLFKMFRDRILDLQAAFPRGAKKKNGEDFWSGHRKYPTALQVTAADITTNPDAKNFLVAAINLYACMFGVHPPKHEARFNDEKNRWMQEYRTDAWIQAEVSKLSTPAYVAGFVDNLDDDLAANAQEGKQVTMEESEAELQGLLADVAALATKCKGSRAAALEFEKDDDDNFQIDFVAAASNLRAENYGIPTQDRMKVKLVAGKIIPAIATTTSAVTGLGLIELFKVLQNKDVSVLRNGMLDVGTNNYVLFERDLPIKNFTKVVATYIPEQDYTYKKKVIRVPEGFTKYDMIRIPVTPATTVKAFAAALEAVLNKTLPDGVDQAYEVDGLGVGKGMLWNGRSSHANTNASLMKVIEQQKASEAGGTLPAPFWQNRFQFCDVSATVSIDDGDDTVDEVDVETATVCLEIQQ
The test is described as follows: Leishmania donovani Ubiquitin Activating Enzyme (LdE1). In kind it is functional. The following applies: 30 µM.

The target of test [3] is AMP-activated protein kinase, AMPK (Homo sapiens) (UniProt P54646+O43741+P54619+Q9UGJ0+Q9Y478+Q13131+Q9UGI9). The experiment in a line: AMP-dependent Kinase enzyme assay. An in vitro enzyme assay that detects ADP turnover that is directly proportional to AMPK activity. This uses naive AMPK that is activated during the assay with MK-8722. In kind it is functional. The following applies: 30 µM.

In test [4] the target is Sialic acid-binding Ig-like lectin 9 (Homo sapiens) (UniProt Q9Y336). The experiment in a line: Hs-Siglec9 ALPHAscreen SOP 20170721. The following applies: 10 µM. On the technique in general: In Alpha technology, singlet oxygen from a donor bead excites a nearby acceptor bead.
Sialic acid-binding Ig-like lectin 9 (Homo sapiens), sequence (Q9Y336 whole entry): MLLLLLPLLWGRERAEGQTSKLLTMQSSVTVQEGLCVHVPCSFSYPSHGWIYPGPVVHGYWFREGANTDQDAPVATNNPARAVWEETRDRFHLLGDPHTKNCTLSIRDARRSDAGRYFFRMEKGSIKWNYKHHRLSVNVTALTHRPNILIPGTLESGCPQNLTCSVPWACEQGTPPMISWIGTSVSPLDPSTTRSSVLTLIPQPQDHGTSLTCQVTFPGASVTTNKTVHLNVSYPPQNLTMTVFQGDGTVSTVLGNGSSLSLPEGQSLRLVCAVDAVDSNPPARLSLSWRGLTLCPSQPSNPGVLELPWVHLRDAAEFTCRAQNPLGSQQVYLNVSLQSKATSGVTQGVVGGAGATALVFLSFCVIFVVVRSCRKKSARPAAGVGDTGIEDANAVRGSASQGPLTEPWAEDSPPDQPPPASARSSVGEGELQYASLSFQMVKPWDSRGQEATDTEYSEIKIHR
The next test deals with Trypanosoma cruzi. The experiment in a line: Trypanosoma cruzi phosphomannomutase and mannose-1-phosphate guanylyltransferase assay. In kind it is functional. Particulars: 10 µM.
For test [5], the target named is T2, Arginase-2, mitochondrial (Homo sapiens) (UniProt P78540).
T2 sequence (whole entry): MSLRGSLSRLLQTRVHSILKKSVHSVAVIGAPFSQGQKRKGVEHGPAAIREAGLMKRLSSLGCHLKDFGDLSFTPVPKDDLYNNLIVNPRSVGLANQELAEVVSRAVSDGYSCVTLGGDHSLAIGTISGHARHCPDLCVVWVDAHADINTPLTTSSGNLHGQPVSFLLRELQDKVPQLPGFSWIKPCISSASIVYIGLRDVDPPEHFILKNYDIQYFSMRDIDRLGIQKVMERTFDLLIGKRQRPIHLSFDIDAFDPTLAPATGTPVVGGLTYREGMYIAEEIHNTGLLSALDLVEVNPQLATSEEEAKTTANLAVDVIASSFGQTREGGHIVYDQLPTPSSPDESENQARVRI
The test is described as follows: in vitro enzyme assay to detect the production of urea directly proportional to the activity of Arginase II. Further: in the data most compounds retested in dose-response had high values. The following applies: 33.3 µM. In kind it is functional.

Test [6] has as its target T3, Proteasome subunit beta (Trypanosoma cruzi) (UniProt O96673).
T3 sequence (whole entry): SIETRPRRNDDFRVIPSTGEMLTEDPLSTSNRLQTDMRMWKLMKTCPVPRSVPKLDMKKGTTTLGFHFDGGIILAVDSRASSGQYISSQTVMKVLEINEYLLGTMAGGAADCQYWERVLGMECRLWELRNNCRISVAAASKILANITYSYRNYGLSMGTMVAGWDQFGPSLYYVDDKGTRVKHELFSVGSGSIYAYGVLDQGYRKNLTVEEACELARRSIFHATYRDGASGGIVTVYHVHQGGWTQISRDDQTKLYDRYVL
The test is described as follows: Trypanosoma cruzi proteasome chymotrypsin-like activity (TcProtChymo) assay. Further: in the data most compounds retested in dose-response had high values. In kind it is functional. The following applies: 9.37 µM.

The species named for the next test is Homo sapiens. The test is described as follows: To identify inhibition of the IFN signalling (Jak-Stat) pathway via expression of an eGFP reporter gene under the control of an IFN-stimulated response element (ISRE) containing MxA promoter. In kind it is functional. Particulars: 30 µM.
Test [7] addresses T4, Tyrosyl-tRNA synthetase, putative (Trypanosoma cruzi (strain CL Brener)) (UniProt Q4DSP6).
T4 sequence (whole entry): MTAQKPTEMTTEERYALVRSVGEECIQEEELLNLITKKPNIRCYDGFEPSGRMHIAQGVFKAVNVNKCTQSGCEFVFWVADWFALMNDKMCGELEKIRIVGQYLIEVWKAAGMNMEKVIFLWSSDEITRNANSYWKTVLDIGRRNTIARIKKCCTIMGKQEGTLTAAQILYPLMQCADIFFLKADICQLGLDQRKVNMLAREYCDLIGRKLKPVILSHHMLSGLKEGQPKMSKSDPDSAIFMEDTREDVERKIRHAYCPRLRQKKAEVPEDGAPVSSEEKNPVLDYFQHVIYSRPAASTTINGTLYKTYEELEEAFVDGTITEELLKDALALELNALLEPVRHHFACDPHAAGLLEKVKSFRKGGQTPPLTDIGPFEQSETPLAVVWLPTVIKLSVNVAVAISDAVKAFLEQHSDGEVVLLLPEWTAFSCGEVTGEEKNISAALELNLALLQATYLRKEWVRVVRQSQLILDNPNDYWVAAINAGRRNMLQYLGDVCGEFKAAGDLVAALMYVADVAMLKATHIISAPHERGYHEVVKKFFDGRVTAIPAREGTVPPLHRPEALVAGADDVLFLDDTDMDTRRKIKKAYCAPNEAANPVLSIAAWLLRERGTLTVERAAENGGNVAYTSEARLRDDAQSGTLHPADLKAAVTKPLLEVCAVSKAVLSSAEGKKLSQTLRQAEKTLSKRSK
The experiment in a line: Trypanosoma cruzi tyrosyl tRNA synthetase (TcYRS) _High Tyrosine SOP. Further: in the data most compounds retested in dose-response had high values. In kind it is functional. The following applies: 30 µM.

Test [8] has as its target T4, Tyrosyl-tRNA synthetase, putative (Trypanosoma cruzi (strain CL Brener)). The experiment in a line: Trypanosoma cruzi tyrosyl tRNA synthetase (TcYRS) SOP. Particulars: 30 µM. In kind it is functional.
For test [9], the target named is Chromo domain-containing protein 1 (Saccharomyces cerevisiae (strain ATCC 204508 / S288c) (Baker's yeast)) (UniProt P32657). The test is described as follows: ScCHD-1 Enzyme Inhibition Assay. Further: in the data most compounds retested in dose-response had high values. In kind it is functional. The following applies: 30 µM.
Chromo domain-containing protein 1 (Saccharomyces cerevisiae (strain ATCC 204508 / S288c) (Baker's yeast)), sequence (P32657 whole entry, the tested form may be a part): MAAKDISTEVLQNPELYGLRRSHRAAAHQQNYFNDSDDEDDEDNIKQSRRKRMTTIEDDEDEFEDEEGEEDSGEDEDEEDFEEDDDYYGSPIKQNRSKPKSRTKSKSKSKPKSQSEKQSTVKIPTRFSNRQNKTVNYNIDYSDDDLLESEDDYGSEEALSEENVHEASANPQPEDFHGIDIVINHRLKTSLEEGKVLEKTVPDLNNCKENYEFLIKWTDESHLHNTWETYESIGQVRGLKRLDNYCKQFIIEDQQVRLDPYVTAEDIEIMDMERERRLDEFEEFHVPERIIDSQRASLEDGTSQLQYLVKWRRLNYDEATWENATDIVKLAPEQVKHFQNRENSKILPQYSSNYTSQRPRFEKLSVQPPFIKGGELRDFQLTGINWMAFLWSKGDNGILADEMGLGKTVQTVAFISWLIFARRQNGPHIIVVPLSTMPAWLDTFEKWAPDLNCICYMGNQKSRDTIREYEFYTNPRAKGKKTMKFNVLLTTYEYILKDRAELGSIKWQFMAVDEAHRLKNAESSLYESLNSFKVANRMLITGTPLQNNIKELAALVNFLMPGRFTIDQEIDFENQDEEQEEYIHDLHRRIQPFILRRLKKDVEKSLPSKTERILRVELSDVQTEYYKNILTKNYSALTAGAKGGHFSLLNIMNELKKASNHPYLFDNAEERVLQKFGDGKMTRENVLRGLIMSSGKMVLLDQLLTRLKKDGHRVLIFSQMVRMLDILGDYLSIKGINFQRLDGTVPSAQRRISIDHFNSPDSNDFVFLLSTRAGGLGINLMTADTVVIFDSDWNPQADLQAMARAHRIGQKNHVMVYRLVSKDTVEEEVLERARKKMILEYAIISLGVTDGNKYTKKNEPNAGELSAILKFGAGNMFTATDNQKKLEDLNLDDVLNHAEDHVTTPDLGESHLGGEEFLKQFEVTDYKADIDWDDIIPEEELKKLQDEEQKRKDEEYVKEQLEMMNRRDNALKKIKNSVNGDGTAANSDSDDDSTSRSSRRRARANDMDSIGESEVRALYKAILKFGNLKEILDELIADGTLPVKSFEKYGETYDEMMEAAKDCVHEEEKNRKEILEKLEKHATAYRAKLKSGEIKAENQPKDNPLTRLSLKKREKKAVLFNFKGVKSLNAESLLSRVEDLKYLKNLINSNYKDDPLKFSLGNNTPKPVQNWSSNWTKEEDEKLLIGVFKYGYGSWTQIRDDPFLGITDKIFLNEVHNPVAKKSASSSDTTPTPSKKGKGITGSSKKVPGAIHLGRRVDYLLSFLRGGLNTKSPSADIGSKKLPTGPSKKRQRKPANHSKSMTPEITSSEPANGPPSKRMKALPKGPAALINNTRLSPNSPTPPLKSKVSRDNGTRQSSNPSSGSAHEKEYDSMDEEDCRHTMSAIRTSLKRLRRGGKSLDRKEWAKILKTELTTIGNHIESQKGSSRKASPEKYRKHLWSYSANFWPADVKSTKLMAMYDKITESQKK

For some of these results: Entries with a potency or affinity are not part of this list.

This passage reports Percent Effect results from ChEMBL document CHEMBL3988442, “University of Dundee, Small-Polar-MMV Screening Library” (2021).

Protein translocase subunit SecA (Escherichia coli (strain K12)), sequence (P10408 whole entry): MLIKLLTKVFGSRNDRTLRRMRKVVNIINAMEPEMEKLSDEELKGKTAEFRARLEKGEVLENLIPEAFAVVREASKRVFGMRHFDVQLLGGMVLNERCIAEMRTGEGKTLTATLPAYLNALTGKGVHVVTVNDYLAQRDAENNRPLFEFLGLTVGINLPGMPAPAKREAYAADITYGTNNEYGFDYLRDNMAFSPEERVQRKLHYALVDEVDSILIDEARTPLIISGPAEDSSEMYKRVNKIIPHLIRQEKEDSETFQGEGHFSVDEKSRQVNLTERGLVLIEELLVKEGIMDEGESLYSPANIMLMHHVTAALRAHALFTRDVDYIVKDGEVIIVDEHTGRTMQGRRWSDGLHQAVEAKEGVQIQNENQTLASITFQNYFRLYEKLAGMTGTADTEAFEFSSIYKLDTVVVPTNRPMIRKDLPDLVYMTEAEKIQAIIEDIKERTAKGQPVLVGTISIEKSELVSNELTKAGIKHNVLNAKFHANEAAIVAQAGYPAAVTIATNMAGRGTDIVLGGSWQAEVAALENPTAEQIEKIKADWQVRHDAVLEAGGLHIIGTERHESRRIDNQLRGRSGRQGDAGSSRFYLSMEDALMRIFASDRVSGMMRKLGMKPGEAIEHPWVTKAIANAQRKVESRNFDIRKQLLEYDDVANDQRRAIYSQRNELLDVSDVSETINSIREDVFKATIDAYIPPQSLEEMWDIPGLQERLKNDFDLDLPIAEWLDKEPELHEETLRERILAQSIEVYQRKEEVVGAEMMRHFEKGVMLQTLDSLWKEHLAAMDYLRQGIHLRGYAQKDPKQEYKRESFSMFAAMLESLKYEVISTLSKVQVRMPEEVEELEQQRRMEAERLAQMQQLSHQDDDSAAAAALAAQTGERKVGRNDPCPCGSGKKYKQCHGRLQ

Turning to `CCOCC1CN(Cc2cccc(C#N)c2)Cc2nccn2C1` (stereo unspecified), the Percent Effect was -3.99% in test [1]; -5.48% in [2]; 2.91% in test [3]; 1.44% in test [4]; -2.38% with Trypanosoma cruzi; -2% in test [5]. For the same compound, the Percent Effect in test [6] was 12.4%; in the test filed under Homo sapiens, -1.58%; in test [7], 4.17%; in [8], 3.7%; in test [9], -1.98%.

In the case of `Cc1cn2c(n1)CCC(NC(=O)CCn1ccnn1)C2` (stereo unspecified), the Percent Effect was -3.55% in test [1]; 5.26% in [2]; -3.01% in [3]; -3.07% in [4]; -3.08% with Trypanosoma cruzi; 3.24% in [5]. In addition, the Percent Effect in test [6] is 5.33%; in the test listed under Homo sapiens, -2.68%; in test [7], 2.46%; in test [8], 6.17%; in test [9] it was 3%.

With `COc1cc(C(=O)N(C2CC2)C2CC(=O)NC2=O)ccc1C` (stereo unspecified), the Percent Effect in test [1] is 0.67%; in [2] it was 12.7%; in test [3], 4.42%; in test [4], 4.45%; in the test on Trypanosoma cruzi it was -7.84%; in test [5] it was 8.37%. The Percent Effect in test [6] is 1.72%; in the test filed under Homo sapiens, 24.4%; in [7] it was 4.43%; in test [8], 11.4%; in [9] it was -4.59%.

Regarding `CCCN1C(=O)CC(N2CCN(c3ccc(F)cc3)CC2)C1=O` (stereo unspecified), the Percent Effect in [1] is -0.321%; in [2], 13.2%; in [3] it was 5.3%; in test [4] it was -9.41%; in the test with Trypanosoma cruzi, -3.99%; in test [5] it was -7.1%. For the same compound, the Percent Effect in test [6] was 11.6%; in the test listed under Homo sapiens it was 11.5%; in test [7] it was 0%; in test [8] it was 7.79%; in test [9], -5.52%.

As to `COc1c(CNCc2cccc(Cn3ccnc3)c2)c(C)nn1C`, the Percent Effect in [1] was -5.63%; in [2], 21.6%; in test [3] it was -15%; in [4] it was 13.9%; with Trypanosoma cruzi, 5.38%; in test [5] it was -11.2%. Besides, the Percent Effect in test [6] is 10.3%; in the test listed under Homo sapiens, 37.8%; in test [7], 4.43%; in test [8] it was 18.5%; in test [9] it was -10%.

Turning to `N#CC1(C(=O)N2CCN(c3nccs3)CC2)CCCCC1`, the Percent Effect in [1] was -1.57%; in test [2], 13.2%; in [3] it was 7.71%; in [4], 8.98%; in the test on Trypanosoma cruzi it was -2.26%; in [5] it was 2.68%. The Percent Effect in test [6] was 11%; in the test listed under Homo sapiens it was -3.2%; in test [7], 7.35%; in [8] it was 17.1%; in [9], -6.21%.

Turning to `CNc1nc2c(s1)C(c1c(Cl)cccc1Cl)CC(=O)N2` (stereo unspecified), the Percent Effect in test [1] is 2.52%; in [2], 5.26%; in test [3] it was -467%; in test [4], 4.3%; with Trypanosoma cruzi, 0.682%; in test [5] it was 0%. For the same compound, the Percent Effect in test [6] was 17%; in the test filed under Homo sapiens, 4.23%; in [7], -10.6%; in [8], -10.4%; in [9], -2.54%.

As for `Cc1nc2ccccc2nc1CN1CCCC1Cn1cncn1` (stereo unspecified), the Percent Effect in [1] is -0.371%; in test [2], 20.8%; in test [3] it was -4.59%; in test [4] it was -7.28%; in the test on Trypanosoma cruzi, 3.23%; in test [5], 1.9%. Further, the Percent Effect in test [6] is 19.5%; in the test filed under Homo sapiens, 13.1%; in [7], 16.2%; in test [8], 21.2%; in test [9], -23.2%.

Take `CC(C)(C)c1nc(CN2CCCC2Cn2cccn2)no1` (stereo unspecified): the Percent Effect in [1] was -1.54%; in [2], 26%; in test [3], -0.88%; in test [4], -2.85%; with Trypanosoma cruzi, 2.81%; in [5], 6.41%. For the same compound, the Percent Effect in test [6] is 17.7%; in the test listed under Homo sapiens it was 18.5%; in test [7] it was 12.6%; in [8], 26.8%; in test [9], -9.21%.

Regarding `COCC1CN(Cc2ccncc2)Cc2nnn(CC3CC3)c21` (stereo unspecified), the Percent Effect was -1.08% in [1]; 0% in [2]; 2.57% in test [3]; 2.54% in test [4]; 0.688% with Trypanosoma cruzi; -1.38% in [5]. The Percent Effect was 1.33% in test [6]; -3.55% in the test listed under Homo sapiens; 0% in test [7]; -1.24% in test [8]; 3.24% in test [9].

With `Cn1cc(N2CCCC(NCc3cccc4c3OCCCO4)C2)cn1` (stereo unspecified), the Percent Effect in test [1] is -4.17%; in test [2], 16.2%; in [3], -10%; in test [4], 1.61%; in the test on Trypanosoma cruzi, 0.472%; in test [5], -4.01%. Moreover, the Percent Effect in [6] is 0.721%; in the test filed under Homo sapiens, 3.65%; in test [7] it was 7.39%; in test [8], 23.5%; in test [9] it was -7.98%.
